Results reported in PubChem BioAssay (EPA / NIEHS).
Active and inactive are the calls of the source. How the source made its calls: active means hit-call score of the fitted dose curve at least 0.9, where 1 is the maximum; inactive means score below 0.9.

Test: ATG_TA_CIS: Attagene CIS-FACTORIAL HepG2 Assay for human TA Basal Promoter (AID 2282964)
Details: HepG2 Attagene CIS-factorial TA basal promoter reporter; actives raise or lower the signal
Method: ATG_CIS is a cell-based, multiplexed-readout assay that uses HepG2, a human liver cell line, with measurements taken at 24 hours after chemical dosing in a 24-well plate.ATG_TA_CIS is one of 52 assay component(s) measured or calculated from the ATG_CIS assay. It is designed to make measurements of mRNA induction, a form of inducible reporter, as detected with fluorescence intensity signals by Reverse transcription polymerase chain reaction (RT-PCR) and Capillary electrophoresis technology.Data from the assay component ATG_TA_CIS was analyzed into 1 assay endpoint. This assay endpoint, ATG_TA_CIS, was analyzed with bidirectional fitting relative to DMSO as the negative control and baseline of activity. Using a type of inducible reporter, measures of mRNA for gain or loss-of-signal activity can be used to understand the background control at the transcription factor-level as they relate to the gene . Furthermore, this assay endpoint can be referred to as a secondary readout, because this assay has produced multiple assay endpoints where this one serves a background control function. To generalize the intended target to other relatable targets, this assay endpoint is annotated to the background measurement intended target family, where the subfamily is internal marker.
Human liver HepG2 cells are transiently transfected with multiple reporter transcription units (MRTUs) in 6-well plates using FuGene 6 reagent (Roche; 3 ml FuGene/1 mg DNA). The MRTU constructs are regulated by a cis-regulating element (promoter). […] A major difference between the CIS and TRANS system is that in CIS activities of endogenous TFs are measured, whereas the TRANS assay evaluates changes in activities of exogenous, chimeric NR-Gal4 proteins. […] At the end of 24 hour incubation, total RNA was isolated using TriZol reagent (Invitrogen). The isolated RNA is then reverse-transcribed using oligo(dT) primer and Mo-MLV reverse transcriptase (Invitrogen) with DNAse I (Ambion) treatment for 30 min. The one-tenth of the produced cDNA was amplified by PCR using Taq DNA polymerase (Invitrogen) and two reporter sequence-specific primers. The PCR products were fluorescently labeled by primer extension with 6-arboxyfluorescein (6-FAM) 5'-labeled reporter sequence-specific primer (2 min at 95 C, 20 s at 68 C and 10 min at 72 C) and these products were digested with 5U of HpaI (New England Biolabs) for 2h at 37 C. The fragments were purified using Qiaquick PCR columns (Qiagen), analyzed on an ABI 3130xL genetic analyzer (Applied Biosystems) with peak positions identified by using a set of X-rhodamine (ROX)-labeled MapMarker1000 molecular weight standards (BioVentures). The raw capillary electrophoresis data was processed using Attagraph software (Attagene).

SMILES | outcome | AC50
COc1ccc(OC)c(C=O)c1 | inactive | –
CCCCOCCOC(C)=O | inactive | –
COc1cc(-c2ccc(N)c(OC)c2)ccc1N | inactive | –
CCNc1nc(NC(C)(C)C)nc(SC)n1 | inactive | –
CCC(=O)c1ccccc1 | inactive | –
O=[N+]([O-])c1ccc2c3c(cccc13)CC2 | inactive | –
CNC | inactive | –
O=Cc1cccc(Oc2ccccc2)c1 | inactive | –
ClC1(Cl)C2(Cl)C3(Cl)C4(Cl)C(Cl)(Cl)C5(Cl)C3(Cl)C1(Cl)C5(Cl)C24Cl (stereo not given) | inactive | –
COc1ccc(C=O)cc1 | inactive | –
Cc1ccc2ccccc2c1C | inactive | –
NNC(=S)NN | inactive | –
Nc1cccc(Cl)c1 | inactive | –
CCCCCCCCC(=O)NCc1ccc(O)c(OC)c1 | inactive | –
CN(C)P(=O)(N(C)C)N(C)C | inactive | –
COc1cc2c(cc1OC)[C@@]13CCN4CC5=CCO[C@H]6CC(=O)N2[C@H]1[C@H]6[C@H]5C[C@H]43 | inactive | –
O=C1C(Cl)=C(Cl)C(=O)c2ccccc21 | inactive | –
O=C(O)C(F)(F)C(F)(F)C(F)(F)C(F)(F)C(F)(F)C(F)(F)C(F)(F)C(F)(F)C(F)(F)C(F)(F)F | inactive | –
CCCCP(CCCC)CCCC | inactive | –
CC(C)(C)c1cc(O)ccc1O | – | 138 µM (active)

SMILES | outcome | AC50
Nc1cccc2ccccc12 | inactive | –
CC1(C)Cc2cccc(O)c2O1 | inactive | –
Clc1ccc(C2(Cn3cncn3)CC(Br)CO2)c(Cl)c1 (stereo not given) | inactive | –
CCOP(=S)(OCC)Oc1nc(Cl)c(Cl)cc1Cl | inactive | –
CCOC(=O)Nc1cccc(OC(=O)Nc2ccccc2)c1 | inactive | –
N#CN=C(N)N | inactive | –
COc1ccccc1OC | inactive | –
Cc1ccccc1N | inactive | –
CC(=O)[O][Hg][c]1ccccc1 | inactive | –
C[C@]12CC[C@H](O)CC1=CC[C@@H]1[C@@H]2CC[C@]2(C)C(=O)CC[C@@H]12 | inactive | –
Cl/C=C\C[N+]12CN3CN(CN(C3)C1)C2 | inactive | –
CC(C)(c1ccccc1)c1ccc(O)c(C(C)(C)c2ccccc2)c1 | inactive | –
COC(=O)c1sccc1S(=O)(=O)NC(=O)Nc1nc(C)nc(OC)n1 | inactive | –
O=C(O)Cc1ccccc1 | inactive | –
COS(=O)(=O)c1ccc(C)cc1 | inactive | –
O=C(Cc1ccccc1)c1ccccc1 | inactive | –
CCCCCCCCCl | inactive | –
CCOC(=O)CP(=O)(OCC)OCC | inactive | –
COC(=O)Cc1ccccc1 | inactive | –
O=C1C2(Cl)C3(Cl)C4(Cl)C(Cl)(Cl)C5(Cl)C3(Cl)C1(Cl)C5(Cl)C24Cl (stereo not given) | inactive | –
